Data taken from PubChem BioAssay (NCATS).
Inconclusive results are not listed. Active and inactive are the calls of the source. The call rests on the fitted dose curve; in most records, active means well fitted curve in the direction sought with a large enough effect; inconclusive means small, poorly fitted or top-dose-only effect, or another doubt; inactive means no such curve, though single readings can be large; an effect the other way counts as inactive or inconclusive.

Assays:
[1] = molecular target: Glutathione peroxidase 1 (Homo sapiens) (UniProt P07203); assay: Primary qHTS Assay for Inhibitors of Recombinant Selenoprotein Glutathione Peroxidase 1 (GPX1) (AID 1845191); settings: recombinant GPX1, GR-coupled NADPH fluorescence, 15 min; series mostly up to 48.8 µM; further: nearly all actives have a fitted effect of over 65% in size; on activity, negative = inhibition: on the % scale 0 is the no-effect control and ±100 the full control effect
Sequence of Glutathione peroxidase 1 (Homo sapiens) (P07203 whole entry, looked up): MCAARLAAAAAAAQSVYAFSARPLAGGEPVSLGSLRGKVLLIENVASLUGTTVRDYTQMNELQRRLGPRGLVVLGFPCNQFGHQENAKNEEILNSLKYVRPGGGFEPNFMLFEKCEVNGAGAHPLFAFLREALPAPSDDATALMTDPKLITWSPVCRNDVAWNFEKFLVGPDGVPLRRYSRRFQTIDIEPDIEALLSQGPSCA
Summary of the method: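 GPX1 10 nM, GR 100 nM, GSH 1 mM, NADPH 0.5 mM, CHP 0.5 mM (final). 30-min cpd preincubation, RT. Ex340/Em450 read t=0, t=15 min.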

[2] = molecular target: Phospholipid hydroperoxide glutathione peroxidase GPX4 (Homo sapiens) (UniProt P36969); assay: Primary qHTS Assay for Inhibitors of Recombinant Selenoprotein Glutathione Peroxidase 4 (GPX4) (AID 1845192); settings: recombinant GPX4, GR-coupled NADPH fluorescence, 15 min; series mostly up to 50 µM; further: nearly all actives have a fitted effect of over 65% in size; on activity change, negative = inhibition: on the % scale 0 is the no-effect control and ±100 the full control effect
Sequence of Phospholipid hydroperoxide glutathione peroxidase GPX4 (Homo sapiens) (P36969 whole entry, looked up): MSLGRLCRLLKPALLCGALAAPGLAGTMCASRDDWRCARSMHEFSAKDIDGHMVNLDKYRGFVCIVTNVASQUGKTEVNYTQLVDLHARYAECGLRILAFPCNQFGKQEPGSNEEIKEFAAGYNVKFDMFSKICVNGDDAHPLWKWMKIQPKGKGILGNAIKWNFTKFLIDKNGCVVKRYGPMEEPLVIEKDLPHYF
Summary of the method: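 qHTS, GR-coupled: GPX4 200 nM + cpd 30 min RT → GSH 1 mM, NADPH 0.5 mM, GR 100 nM → CHP 0.5 mM start; fluor 340/450 at t0 and t15 min; no-enzyme wells as control.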

[3] = molecular target: Luciferin 4-monooxygenase (Photinus pyralis) (UniProt P08659); assay: Primary firefly luciferase (FLuc) qHTS assay for identification of artifact compounds. (AID 1845220); settings: purified firefly luciferase, luminescence, 5 min; series mostly up to 54.1 µM; further: nearly all actives have a fitted effect of over 60% in size;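 on activity change, negative = inhibition: plate controls were DMSO vehicle for no effect and no enzyme for full effect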
Summary of the method: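 In this counter-screen for luciferase artifacts, test compounds met substrate (10 uM each luciferin and ATP) before 10 nM enzyme started the reaction. Light output was measured 5 min later.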

[4] = Primary fluorescence-based thiol-reactive (MSTI) qHTS assay for identification of artifact compounds. (AID 1845221); settings: MSTI thiol-reactivity probe, 1 h; series mostly up to 53.8 µM; further: nearly all actives have a fitted effect of over 65% in size; further: potency means the concentration at half of the fitted maximal effect;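 on activity change, negative = thiol reactive: thiol-reactive compounds lower the probe fluorescence signal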
Summary of the method: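 MSTI probe at 4 uM final in 2% DMSO/PBS pH 7.4; compounds, 1 h at room temperature in dark. Fluorescence Ex/Em 525/598 nm, normalised to Acetyl-MSTI and MSTI, fitted to 4-parameter Hill.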

[5] = test system: Nanoluciferase (engineered Oplophorus gracilirostris luciferase); assay: Primary Nanoluciferase (NLuc) qHTS assay for identification of artifact compounds. (AID 1845222); settings: NLuc-conditioned medium, Nano-Glo luminescence, 5 min; series mostly up to 54.1 µM;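 further: NLuc secreted into diluted conditioned medium of S16 cells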
Summary of the method: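 Using secreted nanoluciferase in S16 culture medium (0.22 um filtered, 1:55 dilution), compounds were preincubated 15 min at RT. Signal was generated with Nano-Glo reagent (1:100) over 5 min.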

C=C1C(=O)OC2C1CCC(=C)C1CC(OC(C)=O)C(=C)C12 (centres undefined)
active: Potency [4] 18.9 µM
inactive: Potency [1] | Potency [2] | Potency [3] | Potency [5]

O=C(CCc1ccccc1)N1CCC(O)(Cn2cnc3cc(Cl)ccc3c2=O)CC1
inactive: Potency [1] | Potency [2] | Potency [3] | Potency [4] | Potency [5]

COc1cc(N2CCOCC2)ccc1Nc1ncc(Cl)c(Nc2ccccc2NS(C)(=O)=O)n1
inactive: Potency [1] | Potency [2] | Potency [3] | Potency [5]
active: Potency [4] 1.34 µM

Cc1nc2ccc(Oc3ccc(F)cc3)cc2c(=O)n1C[C@H]1CCCN(C(C)C)C1
inactive: Potency [1] | Potency [2] | Potency [3] | Potency [4] | Potency [5]

C[C@@H]1CC[C@]2(C(=O)O[C@@H]3O[C@H](CO)[C@@H](O)[C@H](O)[C@H]3O)CC[C@]3(C)C(=CCC4[C@@]5(C)C[C@@H](O)[C@H](O)[C@@](C)(C(=O)O[C@H]6[C@H](O)C[C@@]7(C)C(CC[C@]8(C)C7CC=C7[C@H]9[C@](C(=O)O[C@@H]%10O[C@H](CO)[C@@H](O)[C@H](O)[C@H]%10O)(CC[C@@H](C)[C@@]9(C)O)CC[C@]78C)[C@@]6(CO)C(=O)O)C5CC[C@]43C)[C@@H]2[C@]1(C)O (some centres undefined)
inactive: outcome [1] inactive [at 9.52 µM] | activity change, negative = inhibition [2] -0.473% [at 9.73 µM] | activity change, negative = inhibition [3] 0.17% [at 11.6 µM] | activity change, negative = thiol reactive [4] -3.19% [at 11.5 µM] | activity, negative = inhibition [5] -2.05% [at 11.6 µM]

CC(=O)OC1C(OC(=O)c2ccccc2)C2C(C)(C)CC(=O)CC2(C)C23CCC(C)(C2)C(O)CC13 (centres undefined)
inactive: Potency [1] | Potency [2] | Potency [3] | Potency [4] | Potency [5]

COc1c2c(c(C)c3c1C(=O)OC3)OC1(C)CC(O)C34OC(OC)(CC(OC(C)=O)C3(C)C1C2)OC4(C)C (centres undefined)
inactive: Potency [1] | Potency [2] | Potency [3] | Potency [4] | Potency [5]

COc1cc(N2CCC(N3CCN(C)CC3)CC2)ccc1Nc1ncc(Cl)c(-c2c[nH]c3ccccc23)n1
active: Potency [4] 1.68 µM
inactive: Potency [1] | Potency [2] | Potency [3]

CC(C)C(NC(=O)c1ccc2ccccc2n1)C(=O)NC(CC(=O)O)C(=O)COc1c(F)cccc1F (centres undefined)
inactive: Potency [1] | Potency [2] | Potency [3] | Potency [4]

CCN1CCN(Cc2ccc(Nc3ncc(F)c(-c4cc(F)c5nc(C)n(C(C)C)c5c4)n3)nc2)CC1
inactive: Potency [1] | Potency [2] | Potency [3] | Potency [4]

COc1ccc(CC2C(=O)NC(C)C(=O)N(C)C3Cc4ccc(cc4)Oc4cc(ccc4OC4OC(CO)C(O)C(O)C4O)CC(C(=O)NC(C)C(=O)NC(C)C(=O)N2C)N(C)C3=O)cc1 (centres undefined)
inactive: Potency [1] | Potency [2] | activity change, negative = inhibition [3] -7.7% [at 11.6 µM]

C[C@@H]1O[C@@H](O[C@H]2[C@H](O)[C@@H](C(=O)O)O[C@@H](O[C@H]3CC[C@@]4(C)C(CC[C@]5(C)C4CC=C4C6CC(C)(C)CC[C@]6(C(=O)O)CC[C@]45C)C3(C)C)[C@@H]2O[C@@H]2OC[C@@H](O)[C@H](O)[C@H]2O)[C@H](O)[C@H](O)[C@H]1O (some centres undefined)
inactive: Potency [1] | Potency [2] | activity change, negative = inhibition [3] 1.83% [at 11.6 µM] | activity change, negative = thiol reactive [4] 129% [at 11.5 µM] | activity, negative = inhibition [5] 0.398% [at 11.6 µM]

C[C@@H]1CC[C@]2(C(=O)OC3OC(CO)C(O)C(O)C3O)CC[C@]3(C)C(=CCC4[C@@]5(C)CC[C@H](O)[C@](C)(C(=O)O)C5CC[C@]43C)C2[C@]1(C)O (some centres undefined)
inactive: Potency [1] | Potency [2] | Potency [3] | Potency [4] | Potency [5]

CC1CCC2C(C)(C)[C@@H](O)CC[C@]2(C)C12Cc1c(O)cc3c(c1O2)CN(C(CCC(=O)O)C(=O)O)C3=O (some centres undefined)
inactive: Potency [1] | Potency [2] | Potency [3] | Potency [4] | Potency [5]

COc1cc(C)c(C(=O)O[C@H]2[C@@H](OC(C)=O)[C@H](n3ccc(=O)[nH]c3=O)O[C@@H]2CO)c(OC)c1
inactive: Potency [1] | Potency [2] | Potency [3] | Potency [4] | Potency [5]

CC1OC(OCC2OC(OC3CCC4(C)C(CCC5(C)C4CC=C4C6CC(C)(C)CCC6(C(=O)OC6OC(CO)C(O)C(O)C6O)CCC45C)C3(C)CO)C(O)C(O)C2O)C(O)C(O)C1O (centres undefined)
inactive: Potency [1] | Potency [2] | activity change, negative = inhibition [3] -1.2% [at 11.6 µM] | activity change, negative = thiol reactive [4] 188% [at 11.5 µM] | activity, negative = inhibition [5] 0% [at 11.6 µM]

O=C(O)c1cc(I)ccc1NC(=O)[C@H](Cc1ccccc1)NCc1ccccc1
inactive: Potency [1] | Potency [2] | Potency [3] | Potency [4]

C=C1C(=O)OC2/C=C(\CO)CC/C=C(\C=O)CC(OC(=O)CC(C)C)C12 (centres undefined)
inactive: Potency [1] | Potency [2] | Potency [3] | Potency [5]
active: Potency [4] 16.5 µM

CC1=CC2C(CC1OC1OC(CO)C(O)C(O)C1O)C(C)CC(=O)C2C(C)C (centres undefined)
inactive: Potency [1] | Potency [2] | Potency [3] | Potency [5]
active: Potency [4] 3.69 µM

CC(C)S(=O)(=O)N[C@H]1CCOC[C@@H]1c1ccc(-c2ccc(C#N)s2)cc1
inactive: Potency [1] | Potency [2] | Potency [3] | Potency [4] | Potency [5]
